# Screens (PubChem BioAssay)
# Pf apPOL block – Pf-apPOL DNA polymerase inhibition. actives 0.25% (n = 210,000). Recombinant Pf-apPOL, molecular beacon fluorescence, 1.5 h. inhibition, % at 10 µM
# mHTT CaM bind – inhibitors of human mutant huntingtin-calmodulin interaction; inhibition, % at 15 µM; actives 3.6% (n = 190,000); AlphaScreen His-mHTT/GST-CaM binding, luminescence; AID 1671202;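 note: 0% = both proteins with DMSO and 100% = one protein alone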
# Active calls of the source: *; i = inactive; nt = no result given; + = active, no number. Many of the other results were omitted from the sample, so hits are more common in it than they were. Cut-off read from the data, not from the text of the source: active = inhibition above about 50%; inactive = the rest.
SMILES,Pf apPOL block,mHTT CaM bind
COc1ccc(C2CC(c3cccc(Br)c3)Nc3ncnn32)cc1 (stereo not drawn),-2,32
CNC(=O)c1cc(N2CCCC2)nc2ccccc12,-5,-3
Cn1nc(C(=O)NCc2ccc3c(c2)OCO3)c2c1CCN(C(=O)C1CCCCC1)C2,-12,72*
Cc1cccc(-n2nc3c(c2NC(=O)c2ccc(F)cc2)CSC3)c1C,-7,7
O=C1Nc2ccccc2/C1=N\N1C(=O)C2C=CC=CC2C1=O (stereo not drawn),nt,i
O=C(NC(=O)c1c(Cl)cc(Cl)nc1Cl)Nc1ccc(Cl)cc1,0,-10
CSC1=NCCN1C(=O)c1ccc(F)c(F)c1,2,8
COc1ccc(C2N=C(c3ccc4c(c3)OCO4)CC(c3ccccc3O)N2)cc1 (stereo not drawn),-5,18
Cc1ccnc(NC(c2cccnc2)c2ccc3cccnc3c2O)c1 (stereo not drawn),4,100*
CC(C)C(=O)NCCNc1ccc([N+](=O)[O-])cc1Cl,-3,1
COc1ccc(C(CCN2CCN(c3ccccc3)CC2)c2c(O)cc(OC)cc2OC)cc1 (stereo not drawn),-7,72*
COc1cc(C(CC(=O)N2CCOCC2)c2c(OC)cc(OC)c3c(-c4ccccc4)cc(=O)oc23)cc(OC)c1OC (stereo not drawn),-6,47
COC(=O)c1ccc([N+](=O)[O-])o1,6,nt
CCOc1ccccc1NC(=O)CCN1CCN(C2c3ccccc3-c3ccccc32)CC1,0,57*
CC1(C)C(C=C(Cl)Cl)C1C(=O)Nc1sc2c(c1C(N)=O)CCCC2 (stereo not drawn),1,100*
COc1ccc(-n2nc3c(c2NC(=O)c2ccc(C(C)(C)C)cc2)CSC3)cc1,3,100*
COc1ccc(/C=C2/N=C(c3cc(Cl)ccc3Cl)OC2=O)c(OC)c1OC,-2,0
COCCNC(=O)c1nn(-c2ccc(OC)cc2OC)c(=O)c2ccccc12,-3,6
O=C1CSC(c2cc3c(cc2[N+](=O)[O-])OCO3)N1c1cccc(C(F)(F)F)c1 (stereo not drawn),-5,27
CCOc1ccc(CN2CCc3nc(N4CCCC4)ncc3C2)cc1,7,18
CCOc1cc(/C=C2\C(=O)NN(c3ccc(Br)cc3)C2=O)cc(Cl)c1O,1,35
COc1ccc(-c2noc(C3CCCN3C(=O)Nc3ccc4c(c3)OCCO4)n2)cc1 (stereo not drawn),-3,12
CN(C)C(C)(C)C#CC(O)(c1ccccc1)c1ccccc1,-3,-5
CCC(CC)C(=O)N1CCc2c(c(C(=O)NCc3ccccc3)nn2C)C1,-4,51*
O=S(=O)(c1ccc(Br)cc1)N1CCC(N2CCCCC2)CC1,-2,-4
SMILES,Pf apPOL block,mHTT CaM bind
O=c1c2ccc(Cl)cc2ncn1C1CCN(S(=O)(=O)c2ccccc2)CC1,-1,-6
O=C(NCc1ccccc1)c1cccc(N2CCNC(c3ccccc3)C2)n1 (stereo not drawn),-23,22
O=C(NC(Nc1ccccc1Cl)C(Cl)(Cl)Cl)c1cccc([N+](=O)[O-])c1 (stereo not drawn),-4,74*
CCn1ccc2sc(C)c(C(=O)N3CCN(c4ccc(F)cc4)CC3)c2c1=O,-3,55*
O=C(c1c(F)cccc1F)N(CCc1cccs1)Cc1cccnc1,-11,-10
CC(C(=O)O)N1C(=O)C(=CC=Cc2ccco2)SC1=S (stereo not drawn),91*,30
CC1(C)CC(=O)C2=C(C1)Nc1nc(-c3cccc(Cl)c3)nn1C2c1ccc2c(c1)OCO2 (stereo not drawn),-2,61*
COc1cccc(C2CC(C(F)(F)F)n3ncc(C(=O)Nc4ccc(C)cc4)c3N2)c1 (stereo not drawn),0,-4
COc1ccc(C2C3=C(CC(C)(C)CC3=O)Nc3nc(SC)nn32)cc1Br (stereo not drawn),-2,0
CCOC(=O)CC1(NC(=O)N2CCCn3nc(-c4cccnc4)cc3C2)CCCCC1,-2,5
O=C(NCCc1cccs1)C1Cc2ccccc2N2CCN(c3ccccc3)CC12 (stereo not drawn),-4,95*
O=c1[nH]c(CN2CCOCC2)nc2ccccc12,-18,nt
CC(=O)N1CCC(N2CCCC(c3nc(-c4ccccc4)n[nH]3)C2)CC1 (stereo not drawn),3,-4
Cc1nc2c(C(=O)NCCc3ccc(Cl)cc3)cnn2c(C)c1Cc1ccc(F)cc1,-8,80*
Clc1ncnc2c1ncn2C1CCCCO1 (stereo not drawn),nt,75*
Cc1cccc(N2COc3ccc(Cl)cc3C2)c1C,0,96*
CC(C)N1C(=O)C(C)(C(=O)Nc2ccc(F)c(F)c2)Oc2cccnc21 (stereo not drawn),2,-4
COc1ccc(C2C=C(c3ccc(Cl)cc3)Nc3nc(CCCO)nn32)cc1OC (stereo not drawn),12,52*
CCn1c(C2CCN(Cc3ccc(Cl)cc3)C2)nc2cccnc21 (stereo not drawn),-12,57*
COc1cc2c(cc1OC)C(COc1ccc(F)cc1)N(C(=O)c1ccc(F)cc1)CC2 (stereo not drawn),-10,57*
COc1cc(OC)c(OC)cc1CN1CCc2nc(N3CCC(C)CC3)ncc2C1,-6,10
